Source: PubChem BioAssay AID1347420 (Sanford-Burnham Center for Chemical Genomics, 2020)
Hit rate of the full screen: of about 1,300 compounds, about 980 (75%) were called active. Not shown: some 4% with an inconclusive outcome. Some of the results follow. A number with no mark means an inactive call.

Each molecule was assayed against Sulfhydryl oxidase 1 (Homo sapiens) (UniProt O00391) (assay: QSOX1 enzyme inhibitors, primary screen, biochemical, HyperBlu H2O2 luminescence, HTS (AID 1347420; also: values above 100% were filed as inconclusive)). Conditions: recombinant QSOX1, HyperBlu H2O2 luminescence; at 12.5 µM; active compounds read high; active = any value above zero.
Sulfhydryl oxidase 1 (Homo sapiens), sequence (O00391 whole entry, looked up): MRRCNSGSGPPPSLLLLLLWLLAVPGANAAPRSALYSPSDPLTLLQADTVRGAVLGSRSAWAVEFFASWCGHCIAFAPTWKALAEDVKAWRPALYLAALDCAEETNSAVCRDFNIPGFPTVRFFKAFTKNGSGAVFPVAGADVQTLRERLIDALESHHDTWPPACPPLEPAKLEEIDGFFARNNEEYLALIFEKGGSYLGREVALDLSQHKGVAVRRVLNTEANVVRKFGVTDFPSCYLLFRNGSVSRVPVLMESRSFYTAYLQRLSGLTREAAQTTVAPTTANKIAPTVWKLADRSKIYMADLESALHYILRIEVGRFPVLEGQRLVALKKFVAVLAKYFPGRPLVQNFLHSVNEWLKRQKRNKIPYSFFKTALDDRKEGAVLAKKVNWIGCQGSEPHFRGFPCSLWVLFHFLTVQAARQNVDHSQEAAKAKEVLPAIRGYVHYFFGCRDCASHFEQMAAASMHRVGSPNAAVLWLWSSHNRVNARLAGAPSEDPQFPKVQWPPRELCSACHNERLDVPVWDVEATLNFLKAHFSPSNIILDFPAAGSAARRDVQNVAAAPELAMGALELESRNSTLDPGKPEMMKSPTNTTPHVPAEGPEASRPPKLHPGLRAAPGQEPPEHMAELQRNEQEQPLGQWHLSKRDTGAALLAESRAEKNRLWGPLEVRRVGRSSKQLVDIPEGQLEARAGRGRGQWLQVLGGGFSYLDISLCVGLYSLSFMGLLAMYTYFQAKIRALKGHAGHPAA

Row | SMILES | inhibition
1 | CCC1(C)CC(=O)NC1=O (stereo not given) | 13.4% (active)
2 | CO[C@@]1(NC(=O)CSCC#N)C(=O)N2C(C(=O)O)=C(CSc3nnnn3C)CS[C@@H]21 | 10% (active)
3 | Cc1cccc(C2CN(C)CCc3c2cc(O)c(O)c3Cl)c1 (stereo not given) | 97.2% (active)
4 | Nc1ccn([C@@H]2O[C@H](CO)[C@@H](O)C2O)c(=O)n1 (stereo not given in full) | -7%
5 | CCCn1c(=O)c2[nH]c(-c3ccc(OCC(=O)NCCN)cc3)nc2n(CCC)c1=O | -3.6%
6 | COc1ccc2c(c1)c(CC(=O)O)c(C)n2Cc1ccc(Cl)cc1 | 5.8% (active)
7 | CC1CC2C3CCC4=CC(=O)C=C[C@]4(C)[C@@]3(F)[C@@H](O)C[C@]2(C)[C@@]1(O)C(=O)CO (stereo not given in full) | 11.4% (active)
8 | Clc1ccc2nsnc2c1NC1=NCCN1 | -10.4%
9 | CCCCCCCCCCCCCCCC(=O)NCCO | 8.6% (active)
10 | COc1ccc(NC=O)c(C(=O)CCNC(C)=O)c1 | -9.8%
11 | COc1ccccc1N1CCN(CCN(C(=O)c2ccc(I)cc2)c2ccccn2)CC1 | 28.5% (active)
12 | O=C(c1ccc(F)cc1)C1CCN(CCn2c(=O)[nH]c3ccccc3c2=O)CC1 | -10.7%
13 | C#CC(N)CCC(=O)O (stereo not given) | 13.5% (active)
14 | CCN1CCCC1CNC(=O)c1cc(S(N)(=O)=O)ccc1OC (stereo not given) | -11.2%
15 | Nc1nc2[nH]c(=O)cnc2c(=O)[nH]1 | -15.8%
16 | O=C(OCCN1CCOCC1)C1(c2ccccc2)CCCCC1 | 14.9% (active)
17 | NC1CCN(c2cccc(Cl)n2)CC1 | 4.2% (active)
18 | CCCCCCCC/C=C\CCCCCCCC(=O)NCc1ccc(O)c(OC)c1 | 8% (active)
19 | CCCCNc1cc(C(=O)O)cc(S(N)(=O)=O)c1Oc1ccccc1 | -9.6%
20 | Cn1cnc2c1c(=O)[nH]c(=O)n2C | 0%
21 | Nc1c2c(nc3ccccc13)CCCC2O (stereo not given) | 4% (active)
22 | Cc1[nH]c(=O)c(C#N)cc1-c1ccc2nccn2c1 | 1% (active)
23 | CN(C)CCOC(=O)COc1ccc(Cl)cc1 | 2.2% (active)
24 | OC[C@H]1NC[C@@H](O)[C@@H]1O | 10.5% (active)
25 | C#CCn1c(=O)c2c(ncn2C)n(C)c1=O | 4% (active)

Row | SMILES | inhibition
26 | Cn1c(=O)c2[nH]cnc2n(C)c1=O | 20.2% (active)
27 | Oc1ccc(-c2nc(-c3ccc(F)cc3)c(-c3ccncc3)[nH]2)cc1 | 97% (active)
28 | CCCCCC(O)CCCC(=O)O (stereo not given) | -0.3%
29 | Cn1c(=O)c2[nH]c(-c3ccc(S(=O)(=O)O)cc3)nc2n(C)c1=O | 31.8% (active)
30 | NCCc1cnc[nH]1 | 10.9% (active)
31 | CC1(C)CCC=[N+]1[O-] | 6.8% (active)
32 | Cc1cc(NC2CCCCC2)nc(-n2nc(C)cc2C)n1 | 6.3% (active)
33 | CN1CCN(C2Cc3ccccc3Sc3ccc(Cl)cc32)CC1 (stereo not given) | 1.9% (active)
34 | CC(C)C[C@H](NC(=O)[C@H](O)[C@H](N)Cc1ccccc1)C(=O)O | -3.8%
35 | O=S(=O)(c1cccc2c(Cl)cccc12)N1CCCNCC1 | 7.1% (active)
36 | CCN1/C(=C/C(C)=O)Sc2ccc(OC)cc21 | 58.1% (active)
37 | CC1CNCCN1S(=O)(=O)c1cccc2cnccc12 (stereo not given) | 37.4% (active)
38 | COC(=O)C1=C(C)NC(C)=C([N+](=O)[O-])C1c1ccccc1C(F)(F)F (stereo not given) | 59.9% (active)
39 | COc1cccc(-c2cc(=O)c3ccccc3o2)c1N | 7.6% (active)
40 | NC(=O)c1ccccc1 | -9.9%
41 | NCCSSCCN | 47.5% (active)
42 | O=C(O)c1cc(=O)cc(C(=O)O)[nH]1 | 10.2% (active)
43 | NC(N)=NCCC[C@H](N)C(=O)O | -5.3%
44 | O=C(O)c1cc(=O)c2c(Cl)cc(Cl)cc2[nH]1 | 23.5% (active)
45 | C[C@](N)(Cc1ccc(O)c(O)c1)C(=O)O | 36.6% (active)
46 | C=CC(N)CCC(=O)O (stereo not given) | -9.5%
47 | CN(C)c1nc2c(Br)c(Br)c(Br)c(Br)c2[nH]1 | 46.6% (active)
48 | CN(C)c1cc2c(Nc3ccc4c(cnn4Cc4ccccc4)c3)ncnc2cn1 | 15.4% (active)
49 | O=C1NCc2c1c1c3ccccc3[nH]c1c1[nH]c3ccccc3c21 | 13.3% (active)
50 | N[C@H](CCCP(=O)(O)O)C(=O)O | 13.7% (active)

Row | SMILES | inhibition
51 | COc1ccc2[nH]cc(CCNC(C)=O)c2c1 | 15.6% (active)
52 | CNCCC(Oc1ccccc1OC)c1ccccc1 (stereo not given) | 2.8% (active)
53 | Cc1cc(C(C)(C)C)cc(C)c1CC1=NCCN1 | 5% (active)
54 | CCN(CC)CCn1c(=O)c(Cc2ccc(OC)cc2)nc2ccccc21 | 11.3% (active)
55 | CC(=O)[C@H]1CC[C+]2C3CC=C4C[C@@H](OS(=O)(=O)[O-])CC[C@]4(C)C3CC[C@@]21C (stereo not given in full) | -11.2%
56 | O=C(c1ccc(Cl)cc1)N1CCN(c2ccc([N+](=O)[O-])c3ncccc23)CC1 | 24.1% (active)
57 | CC(N)(C(=O)O)c1ccc(C(=O)O)cc1 (stereo not given) | 10.5% (active)
58 | S=C([S-])OC1CC2C[C+]1C1CCCC21 (stereo not given) | 1.4% (active)
59 | CCN1CCCC1CNC(=O)c1cc(S(=O)(=O)CC)c(N)cc1OC (stereo not given) | 3.7% (active)
60 | Cc1cccc(-c2[nH]c(C(C)(C)C)nc2-c2ccc3nccnc3c2)n1 | -12.5%
61 | NC(N)=NC(N)=Nc1ccccc1 | 6% (active)
62 | CCCCS(=N)(=O)CC[C@H](N)C(=O)O (stereo not given in full) | -12.9%
63 | CSc1ccccc1N1CCN(CCCCCC(=O)NC2CCCc3ccccc32)CC1 (stereo not given) | 11.3% (active)
64 | CC(C(=O)O)c1cccc(C(=O)c2ccccc2)c1 (stereo not given) | 8.2% (active)
65 | CCOC(=O)c1cnc2c(cnn2CC)c1NN=C(C)C | 19.1% (active)
66 | S=C(S)N1CCCC1 | 86.2% (active)
67 | NC1(C(=O)O)CCCCC1 | 12.2% (active)
68 | O=C(O)C1CCNCC1 | 1.7% (active)
69 | Cn1cnc([N+](=O)[O-])c1Sc1ncnc2nc[nH]c12 | 19.5% (active)
70 | NCCS | 28.5% (active)
71 | NC(N)=NC(N)=Nc1cccc(Cl)c1 | 25.1% (active)
72 | Nc1nc2c(cnn2CCc2ccccc2)c2nc(-c3ccco3)nn12 | 17% (active)
73 | COCCOC(=O)C1=C(C)NC(C)=C(C(=O)OC(C)C)C1c1cccc([N+](=O)[O-])c1 (stereo not given) | 16.8% (active)
74 | CC(C)(C)c1onc(OCP(=O)(O)O)c1CC(N)C(=O)O (stereo not given) | 24.4% (active)
75 | COc1cc(C(O)C(=O)O)ccc1O (stereo not given) | 12.1% (active)
